Measurements taken from publication PMC5700166.
Numbering of substitutions follows the chain as printed.

Experiments:
Assay in all cases: protein-binding microarray (PBM); PBM: ~300 nM protein, 6 mM HEPES pH 7.8, 80 mM KCl, 0.5 mM EDTA, 0.5 mM EGTA, 6% glycerol, 35 ng/ul poly-dIdC, 1% milk, 1 h, room temperature; Ap Aiptasia and Nv Nematostella (sea anemones) / Co Capsaspora / Aq Amphimedon (sponge) / Dm Drosophila / Hu human; RHD is the Rel homology domain; high values mean tight binding
Conditions in all cases: dsDNA, one strand shown
GST-Ap-NF-kB RHD = target: T1, GST-Ap-NF-kB RHD (Exaiptasia pallida (Aiptasia), UniProt A0A913YAJ5 2-422)
T1 sequence: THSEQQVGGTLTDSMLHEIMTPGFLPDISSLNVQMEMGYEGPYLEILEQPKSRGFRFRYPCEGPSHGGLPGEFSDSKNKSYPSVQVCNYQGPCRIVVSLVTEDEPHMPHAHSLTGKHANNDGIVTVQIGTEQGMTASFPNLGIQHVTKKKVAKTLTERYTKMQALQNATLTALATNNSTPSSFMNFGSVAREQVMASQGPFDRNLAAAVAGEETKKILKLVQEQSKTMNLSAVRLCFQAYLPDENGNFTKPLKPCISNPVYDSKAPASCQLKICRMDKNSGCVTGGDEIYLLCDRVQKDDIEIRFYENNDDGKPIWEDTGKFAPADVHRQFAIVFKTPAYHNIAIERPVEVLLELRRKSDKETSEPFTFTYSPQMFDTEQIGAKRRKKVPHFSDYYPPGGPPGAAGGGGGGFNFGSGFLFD

[1] = target: T2, GST-Nv-NF-kB (Cys allele) (Nematostella vectensis, UniProt E5G601 2-411)
T2 sequence: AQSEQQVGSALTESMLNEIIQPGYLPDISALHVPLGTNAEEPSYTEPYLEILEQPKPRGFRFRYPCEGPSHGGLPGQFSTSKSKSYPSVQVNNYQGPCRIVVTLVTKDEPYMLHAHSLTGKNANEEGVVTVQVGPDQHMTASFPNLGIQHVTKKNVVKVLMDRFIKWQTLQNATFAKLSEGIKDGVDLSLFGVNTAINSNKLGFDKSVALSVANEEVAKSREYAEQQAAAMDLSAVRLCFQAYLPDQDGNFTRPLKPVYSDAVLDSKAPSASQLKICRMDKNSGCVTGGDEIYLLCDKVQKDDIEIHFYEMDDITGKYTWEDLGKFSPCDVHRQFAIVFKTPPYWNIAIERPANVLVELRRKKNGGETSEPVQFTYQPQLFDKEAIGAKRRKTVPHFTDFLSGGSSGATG

[2] = target: T3, GST-Nv-NF-kB (Ser allele) (Nematostella vectensis, UniProt A7UNT2 2-411)
T3 sequence: T2 sequence with Q21R, C66S, S207N, E215Q, V217A, E225K, A268E, D399E

GST-Co-NF-kB = target: T4, GST-Co-NF-kB (Capsaspora owczarzaki, UniProt F1ARL5 200-546)
T4 sequence: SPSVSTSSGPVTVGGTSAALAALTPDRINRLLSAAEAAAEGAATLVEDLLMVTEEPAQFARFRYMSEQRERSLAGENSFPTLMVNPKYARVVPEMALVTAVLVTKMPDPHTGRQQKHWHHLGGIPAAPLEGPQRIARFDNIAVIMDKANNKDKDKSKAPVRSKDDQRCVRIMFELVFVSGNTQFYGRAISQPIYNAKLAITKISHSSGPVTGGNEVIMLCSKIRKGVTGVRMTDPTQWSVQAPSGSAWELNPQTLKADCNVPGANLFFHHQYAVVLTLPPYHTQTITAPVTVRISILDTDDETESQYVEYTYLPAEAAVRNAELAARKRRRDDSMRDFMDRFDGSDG

GST-Dm-Relish = target: T5, GST-Dm-Relish (Drosophila melanogaster, UniProt Q94527 99-473)
T5 sequence: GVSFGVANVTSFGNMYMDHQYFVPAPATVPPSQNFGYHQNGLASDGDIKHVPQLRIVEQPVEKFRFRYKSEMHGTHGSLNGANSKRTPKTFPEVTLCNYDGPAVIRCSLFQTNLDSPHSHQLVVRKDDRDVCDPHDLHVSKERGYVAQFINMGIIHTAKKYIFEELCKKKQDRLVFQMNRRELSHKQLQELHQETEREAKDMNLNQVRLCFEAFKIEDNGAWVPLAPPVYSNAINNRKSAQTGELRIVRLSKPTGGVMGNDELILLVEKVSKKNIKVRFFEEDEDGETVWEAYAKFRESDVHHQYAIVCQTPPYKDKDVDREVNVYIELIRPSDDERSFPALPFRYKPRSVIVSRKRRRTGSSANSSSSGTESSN

GST-Aq-NF-kB = target: T6, GST-Aq-NF-kB (Amphimedon queenslandica, UniProt A9Y5G7 2-389)
T6 sequence: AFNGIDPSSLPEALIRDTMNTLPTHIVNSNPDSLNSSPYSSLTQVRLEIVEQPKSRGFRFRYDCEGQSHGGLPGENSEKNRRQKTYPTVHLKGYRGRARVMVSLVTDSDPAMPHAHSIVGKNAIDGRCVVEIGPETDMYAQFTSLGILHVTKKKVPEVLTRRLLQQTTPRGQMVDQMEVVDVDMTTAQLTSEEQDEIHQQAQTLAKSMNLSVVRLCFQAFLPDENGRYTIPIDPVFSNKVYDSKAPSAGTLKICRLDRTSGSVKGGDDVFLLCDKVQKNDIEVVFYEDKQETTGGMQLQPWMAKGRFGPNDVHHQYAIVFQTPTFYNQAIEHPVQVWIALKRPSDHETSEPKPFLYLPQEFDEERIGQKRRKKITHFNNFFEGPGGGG

GST-Hu-p50 = GST-Hu-p50 (Homo sapiens, UniProt P19838 7-356)
Chain of GST-Hu-p50 (P19838 7-356): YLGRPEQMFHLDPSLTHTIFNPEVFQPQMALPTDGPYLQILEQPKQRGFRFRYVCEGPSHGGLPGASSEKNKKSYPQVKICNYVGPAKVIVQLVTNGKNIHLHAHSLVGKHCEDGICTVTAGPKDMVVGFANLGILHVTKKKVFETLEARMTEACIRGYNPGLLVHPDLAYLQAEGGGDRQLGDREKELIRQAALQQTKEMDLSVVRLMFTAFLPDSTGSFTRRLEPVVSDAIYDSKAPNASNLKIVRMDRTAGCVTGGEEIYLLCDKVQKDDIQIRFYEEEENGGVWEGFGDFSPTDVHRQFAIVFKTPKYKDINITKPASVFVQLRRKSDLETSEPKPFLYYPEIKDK

Row | Sequence | binding signal (GST-Ap-NF-kB RHD) [z-score] | binding signal [1] [z-score] | binding signal [2] [z-score] | binding signal (GST-Co-NF-kB) [z-score] | binding signal (GST-Dm-Relish) [z-score] | binding signal (GST-Aq-NF-kB) [z-score] | binding signal (GST-Hu-p50) [z-score]
1 | CCGATTAACATCACTATTTCCCCTGATGTTAATCGGGTCTTGATTCGCTTGACGCTGCTG | 6.35 | 7.42 | 9.8 | 8.77 | 3.62 | 4.85 | 6.08
2 | CCGATTAACATCAAGAAGTTCCCTGATGTTAATCGGGTCTTGATTCGCTTGACGCTGCTG | 3.54 | 3.73 | 2.6 | 2.42 | 3.58 | 4.79 | 3.17
3 | CCGATTAACATCAGGGGGTTTACTGATGTTAATCGGGTCTTGATTCGCTTGACGCTGCTG | 7.86 | 6.45 | 7.4 | 2.97 | 9.74 | 7.06 | 7.11
4 | CCGATTAACATCACGAATCCCCCTGATGTTAATCGGGTCTTGATTCGCTTGACGCTGCTG | 8.06 | 6.45 | 7.96 | 5.16 | 6.03 | 5.26 | 6.72
5 | CCGATTAACATCAGGGAAGTTTATGATGTTAATCGGGTCTTGATTCGCTTGACGCTGCTG | 4.29 | 4.93 | 4.78 | 2.58 | 3.35 | 5.26 | 3.73
6 | CCGATTAACATCAGAAATGTCCCTGATGTTAATCGGGTCTTGATTCGCTTGACGCTGCTG | 2.83 | 4.85 | 4.61 | 1.29 | 3.1 | 4.94 | 4.36
7 | CCGATTAACATCAAGTCCCCCCATGATGTTAATCGGGTCTTGATTCGCTTGACGCTGCTG | 5.62 | 4.07 | 3.94 | 6.53 | 4.21 | 4.39 | 3.78
8 | CCGATTAACATCAAAGACCCCCCTGATGTTAATCGGGTCTTGATTCGCTTGACGCTGCTG | 6.11 | 4.15 | 4.24 | 3.36 | 7.07 | 5.33 | 4.3
9 | CCGATTAACATCAAGATTCCCCTTGATGTTAATCGGGTCTTGATTCGCTTGACGCTGCTG | 7.59 | 10 | 10.8 | 5.46 | 6.62 | 6.39 | 7.18
10 | CCGATTAACATCAAAATATTCCCTGATGTTAATCGGGTCTTGATTCGCTTGACGCTGCTG | 6.25 | 7.36 | 7.68 | 4.81 | 4.34 | 6.27 | 4.33
11 | CCGATTAACATCAGAAGTGGGAATGATGTTAATCGGGTCTTGATTCGCTTGACGCTGCTG | 2.07 | 2 | 1.53 | 2.78 | 1.15 | 2.35 | 1.13
12 | CCGATTAACATCAGGGGTTCCCATGATGTTAATCGGGTCTTGATTCGCTTGACGCTGCTG | 4.04 | 2.36 | 1.37 | 1.64 | 10 | 4.49 | 2.64
13 | CCGATTAACATCAGAGATTCCCCTGATGTTAATCGGGTCTTGATTCGCTTGACGCTGCTG | 8.42 | 9.61 | 10.1 | 6.66 | 6.36 | 7.04 | 6.76
14 | CCGATTAACATCAAGGGGGGTGCTGATGTTAATCGGGTCTTGATTCGCTTGACGCTGCTG | 4.44 | 3.89 | 3.43 | 3.26 | 4.11 | 4.32 | 4.67
15 | CCGATTAACATCAAAACCCCCCTTGATGTTAATCGGGTCTTGATTCGCTTGACGCTGCTG | 8.76 | 7.32 | 7.84 | 3.85 | 10.5 | 8.03 | 7
16 | CCGATTAACATCAAGGGGATTTATGATGTTAATCGGGTCTTGATTCGCTTGACGCTGCTG | 7.79 | 9.15 | 11.3 | 3.44 | 8.3 | 6.25 | 7.34
17 | CCGATTAACATCAGGGGGAATGATGATGTTAATCGGGTCTTGATTCGCTTGACGCTGCTG | 6.17 | 7.14 | 7.16 | 6.6 | 3.1 | 4.98 | 5.4
18 | CCGATTAACATCAAAAAATCCCCTGATGTTAATCGGGTCTTGATTCGCTTGACGCTGCTG | 11.7 | 11.9 | 13.6 | 6.83 | 10.7 | 9.56 | 8.06
19 | CCGATTAACATCAGGGGAACAAATGATGTTAATCGGGTCTTGATTCGCTTGACGCTGCTG | 3.88 | 4.83 | 5.44 | 7.72 | 3.13 | 4.15 | 3.24
20 | CCGATTAACATCAAAAGGGGATATGATGTTAATCGGGTCTTGATTCGCTTGACGCTGCTG | 4.87 | 5.63 | 7.56 | 2.09 | 2.06 | 3.8 | 4.41
21 | CCGATTAACATCAGGGGGAGAAATGATGTTAATCGGGTCTTGATTCGCTTGACGCTGCTG | 7.1 | 6.13 | 7.48 | 10.7 | 3.41 | 4.8 | 6.45
22 | CCGATTAACATCAGGGGGAAATATGATGTTAATCGGGTCTTGATTCGCTTGACGCTGCTG | 7.3 | 8.58 | 10.6 | 11.1 | 4.77 | 6.38 | 7.38
23 | CCGATTAACATCAAAAAAAACCCTGATGTTAATCGGGTCTTGATTCGCTTGACGCTGCTG | 5.46 | 6.25 | 6.4 | 1.62 | 7.4 | 7.35 | 5.56
24 | CCGATTAACATCAGGGGAAAACATGATGTTAATCGGGTCTTGATTCGCTTGACGCTGCTG | 6.62 | 7.81 | 9.93 | 8.6 | 5.04 | 6.17 | 6.18
